Out of some 25,000 compounds screened, about 970 (3.9%) were called active. About 8% were inconclusive and are not listed. The rule behind the calls is not given here. Only a selection was taken, and actives are over-represented in it overall.
Legend:
Assay in all cases: Primary Screen for Target Class Profiling of Small Molecule Inhibitors of Methyltransferases
[1] = biological target: Catechol O-methyltransferase (Homo sapiens) (UniProt P21964); conditions: purified enzyme, MTase-Glo SAH luminescence; at 40 µM; stronger effect = lower value
Chain of Catechol O-methyltransferase (Homo sapiens) (P21964 whole entry, looked up): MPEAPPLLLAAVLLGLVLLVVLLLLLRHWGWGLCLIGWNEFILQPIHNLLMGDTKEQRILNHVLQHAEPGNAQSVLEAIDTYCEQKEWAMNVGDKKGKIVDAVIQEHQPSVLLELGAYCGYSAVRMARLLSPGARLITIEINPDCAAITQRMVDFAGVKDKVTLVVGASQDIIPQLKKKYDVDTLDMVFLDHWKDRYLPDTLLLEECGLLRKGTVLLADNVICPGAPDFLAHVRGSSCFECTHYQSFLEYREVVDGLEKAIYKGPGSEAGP
Description: (§1) PI: Matthew D. Hall Ph.D. and Quinlin M. Hanson Ph.D.
(§2) National Center for Advancing Translational Sciences (NCATS)
(§3) National Institute of Health (NIH), Rockville, MD
(§4) Target class profiling (TCP) is a chemical biology approach amenable to investigating understudied biological targets. TCP is achieved by developing a generalizable assay platform and applying it to screen a curated set of compound libraries against representative members of a target class. Small molecule methyltransferases (SMMTase) are a subclass of methyltransferase that act on metabolites to modulate signaling pathways, metabolize xenobiotics, or balance the available methyl pool. We screened four curated libraries totaling 27,574 unique compounds against the SMMTases nicotinamide N-methyltransferase (NNMT), phenylethanolamine N-methyltransferase (PNMT), histamine N-methyltransferase (HNMT), glycine N-methyltransferase (GNMT), catechol O-methyltransferase (COMT), and guanidinoacetate N-methyltransferase (GAMT). The data generated by this TCP can be leveraged for informed tool molecule development. For example, in the associated publication we identified a chemotype of HNMT-selective inhibitors. Additionally, we identified a putative SMMTase-selective inhibitor with potential as a tool molecule for studying broader methyltransferase biology.
(§5) High-through put screening assays were developed at the National Center for Advancing Translational Science (NCATS) for the enzymes NNMT, PNMT, HNMT, GNMT, COMT, and GAMT. Enzymatic activity was measured as a function of SAM cofactor conversion using the MTase Glo kit (Promega) for all enzymes. All assays were performed in 1536-well format with substrates and SAM concentrations at KM values. Enzyme concentration and assay timing were optimized for 10-20% SAM conversion. Initial screening of 27,574 compounds was done as single-point assays using the highest compound concentration (40 uM). […] These compounds were replated in 11-point dose response and assayed against NNMT, PNMT, HNMT, GNMT, COMT, GAMT, and a counter-assay. The IC50 and efficacy (maximal response) values were determined for each dose-response curve. These values are also accounted for in the area under the curve (AUC) values.
(§6) PROTOCOL TABLE (as described by Inglese J, Shamu CE and Guy RK. 2007)
(§7) SEQUENCE No. (e.g., 1, 2, 3, etc.); […] (e.g., Cells, Incubation, Reagent, etc.); VALUE; DESCRIPTION.
(§8) 1; Reagent; 2 uL; SMMTase Enzyme (2x) in reaction buffer, columns 1- 48.
(§9) 2; Reagent; 1 uL; SAM (4x) in reaction buffer, columns 1-48.
(§10) 3; Controls; 23 nL; DMSO in column 4; sinefungin in DMSO (0 uM - 40 uM) in 7-point 1:2 dilution series (n = 2) in column 2.
(§11) 4; Compounds; 23 nL; Columns 5-48.
(§12) 5; Reagent; 1 uL; Substrate (4x) in reaction buffer, columns 2-48.
(§13) 6; Time; 20-30 min; Incubation.
(§14) 7; Reagent; 1 uL; MTase-Glo reagent (5X), columns 1-48.
(§15) 8; Time; 30 min; Incubation.
(§16) 9; Reagent; 5 uL; MTase-Glo Detection reagent, columns 1-48.
(§17) 10; Time; 30 min; Incubation, luminescence evolution.
(§18) 11; Detection; Luminescence; ViewLux uHTS Microplate Imager (PerkinElmer).
(§19) NOTES (numbers refer to Sequence numbers above)
(§20) 1, 2, 5. White Medium Binding Greiner 1536-well plates (Cat #789175-F, Greiner Bio-One, Monroe, NC); Reaction buffer: 50 mM Tris, pH 8.0, 3 mM MgCl2, 1 mM EDTA, 50 mM NaCl, 1 mM DTT, and 0.1 mg/mL BSA. Evaporation was prevented by covering assay plates with metal lids containing holes to allow gas diffusion.
(§21) 1. Six SMMTase were profiled: HNMT, GNMT, PNMT, COMT, NNMT, GAMT
(§22) 5. The corresponding substrate was used for each enzyme: HNMT - 5.3 uM Histamine; GNMT - >500 uM Glycine; PNMT - 16.2 uM Norephinephrine; COMT - 13.7 uM Norephinephrine; NNMT - 3.8 uM Nicotinamide; GAMT - 2.5 uM Guanidinoacetate.6, 8, 10. Room temperature
(§23) 6. Final reaction conditions: 10 nM COMT, 5 uM SAM, 15 uM norepinephrine, 50 mM Tris, pH 8.0, 3 mM MgCl2, 1 mM EDTA, 50 mM NaCl, 1 mM DTT, and 0.1 mg/mL BSA; refer to tables 2 and S1 for specific timing.
8. […]

[2] = biological target: Glycine N-methyltransferase (Homo sapiens) (UniProt Q14749); conditions: purified enzyme, MTase-Glo SAH luminescence; measured here: GNMT inhibition; at 40 µM; stronger effect = lower value
Chain of Glycine N-methyltransferase (Homo sapiens) (Q14749 whole entry, looked up): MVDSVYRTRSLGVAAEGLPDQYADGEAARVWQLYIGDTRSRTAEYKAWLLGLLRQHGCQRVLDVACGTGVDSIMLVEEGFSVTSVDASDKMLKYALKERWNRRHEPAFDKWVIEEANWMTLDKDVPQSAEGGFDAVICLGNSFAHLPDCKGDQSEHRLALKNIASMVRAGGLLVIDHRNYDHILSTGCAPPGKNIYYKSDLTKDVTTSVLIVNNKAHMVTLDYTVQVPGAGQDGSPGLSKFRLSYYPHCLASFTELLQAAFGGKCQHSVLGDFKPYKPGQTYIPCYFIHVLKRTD
Description: as §1, §2, §3, §4, §5, §6, §7, §8, §9, §10, §11, §12, §13, §14, §15, §16, §17, §18, §19, §20, §21, §22, §23
8. […]

[3] = biological target: Guanidinoacetate N-methyltransferase (Homo sapiens) (UniProt Q14353); conditions: purified enzyme, MTase-Glo SAH luminescence; measured here: GAMT inhibition; at 40 µM; stronger effect = lower value
Description: as §1, §2, §3, §4, §5, §6, §7, §8, §9, §10, §11, §12, §13, §14, §15, §16, §17, §18, §19, §20, §21, §22, §23
8. […]

[4] = biological target: Histamine N-methyltransferase (Homo sapiens) (UniProt P50135); conditions: purified enzyme, MTase-Glo SAH luminescence; measured here: HNMT inhibition; at 40 µM; stronger effect = lower value
Chain of Histamine N-methyltransferase (Homo sapiens) (P50135 whole entry, looked up): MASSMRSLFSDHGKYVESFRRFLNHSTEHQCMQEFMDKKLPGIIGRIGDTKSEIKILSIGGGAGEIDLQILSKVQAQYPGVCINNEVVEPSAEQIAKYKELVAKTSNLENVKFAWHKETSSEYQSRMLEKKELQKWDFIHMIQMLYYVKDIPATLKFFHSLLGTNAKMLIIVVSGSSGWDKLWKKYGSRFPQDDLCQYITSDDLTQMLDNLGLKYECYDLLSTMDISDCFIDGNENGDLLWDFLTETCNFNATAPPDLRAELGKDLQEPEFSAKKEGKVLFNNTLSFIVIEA
Description: as §1, §2, §3, §4, §5, §6, §7, §8, §9, §10, §11, §12, §13, §14, §15, §16, §17, §18, §19, §20, §21, §22, §23
8. […]

[5] = biological target: Nicotinamide N-methyltransferase (Homo sapiens) (UniProt P40261); conditions: purified enzyme, MTase-Glo SAH luminescence; measured here: NNMT inhibition; at 40 µM; stronger effect = lower value
Chain of Nicotinamide N-methyltransferase (Homo sapiens) (P40261 whole entry, looked up): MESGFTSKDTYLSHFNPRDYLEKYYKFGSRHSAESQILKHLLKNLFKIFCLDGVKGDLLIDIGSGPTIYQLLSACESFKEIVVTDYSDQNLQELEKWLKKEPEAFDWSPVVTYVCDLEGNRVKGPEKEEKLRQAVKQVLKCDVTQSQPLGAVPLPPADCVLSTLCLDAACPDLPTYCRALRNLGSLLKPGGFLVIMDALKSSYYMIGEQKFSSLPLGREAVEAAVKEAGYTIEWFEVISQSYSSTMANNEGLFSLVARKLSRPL
Description: as §1, §2, §3, §4, §5, §6, §7, §8, §9, §10, §11, §12, §13, §14, §15, §16, §17, §18, §19, §20, §21, §22, §23
8. […]

[6] = biological target: Phenylethanolamine N-methyltransferase (Homo sapiens) (UniProt P11086); conditions: purified enzyme, MTase-Glo SAH luminescence; measured here: PNMT inhibition; at 40 µM; stronger effect = lower value
Chain of Phenylethanolamine N-methyltransferase (Homo sapiens) (P11086 whole entry, looked up): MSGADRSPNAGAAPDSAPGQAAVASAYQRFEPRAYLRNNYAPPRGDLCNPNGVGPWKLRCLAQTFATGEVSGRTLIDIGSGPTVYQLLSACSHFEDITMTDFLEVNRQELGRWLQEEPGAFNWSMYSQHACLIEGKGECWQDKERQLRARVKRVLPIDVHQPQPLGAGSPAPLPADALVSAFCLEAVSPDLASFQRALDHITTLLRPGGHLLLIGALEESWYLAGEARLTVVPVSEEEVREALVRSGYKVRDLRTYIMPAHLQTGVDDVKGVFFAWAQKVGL
Description: as §1, §2, §3, §4, §5, §6, §7, §8, §9, §10, §11, §12, §13, §14, §15, §16, §17, §18, §19, §20, §21, §22, §23
8. […]
% is set by controls: 0 for no effect and ±100 for the full control effect.

| SMILES | activity change, negative = inhibition [1] | activity change, negative = inhibition [2] [%] | activity change, negative = inhibition [3] [%] | activity change, negative = inhibition [4] [%] | activity change, negative = inhibition [5] [%] | activity change, negative = inhibition [6] [%] |
| --- | --- | --- | --- | --- | --- | --- |
| CCc1ccc(C2c3cccn3-c3ccccc3CN2C(=O)Nc2cc(C)cc(C)c2)cc1 (stereo not given) | 5.19% (inactive) | 9.8 | 0.9 | 2.8 | 4.04 | 7.84 |
| CCC1c2cccn2-c2ccccc2CN1C(=O)Nc1cccc(C)c1C (stereo not given) | 2.68% (inactive) | -0.789 | 3.87 | -2.49 | -4.56 | 2.16 |
| C#C[C@]1(O)CC[C@H]2[C@@H]3CC[C@H]4Cc5nc6nc7ccccc7n6cc5C[C@]4(C)[C@H]3CC[C@@]21C | -23.3% (active) | -13.8 | -29.6 | -17.3 | -52.4 | -33.3 |
| CC(=O)Nc1ccc(-c2ccc3n(c2=O)C[C@H]2C[C@@H]3CN(C3CCN(C)CC3)C2)cc1 | -5.08% (inactive) | -3.31 | -2.09 | -19.5 | -9.65 | 8.92 |
| COCC1CN(Cc2ccsc2)CC12CCNCC2 (stereo not given) | -8.14% (inactive) | -4.38 | -6.87 | -9.72 | -11.7 | -11.5 |
| CO[C@H]1C[C@H](O[C@H]2CC[C@]3(CO)[C@H]4CC[C@]5(C)[C@@H](C6=CC(=O)OC6)CC[C@]5(O)[C@@H]4CC[C@]3(O)C2)O[C@H](C)[C@H]1O | -8.57% (inactive) | -6.2 | -5.89 | -0.519 | -17.6 | -14.3 |
| C[C@H]1O[C@@H](O[C@H]2CC[C@]3(CO)C4CC[C@]5(C)[C@@H](C6=CC(=O)OC6)CC[C@]5(O)[C@@H]4CC[C@H]3C2)[C@H](O)[C@H](O)[C@@H]1O[C@@H]1O[C@H](CO)[C@@H](O)[C@H](O)[C@H]1O (stereo not given in full) | -91.7% (active) | -5.56 | -4.58 | -5.35 | -16 | 0.37 |
| COc1cccc([C@H]2CN(c3cc(C)nc(N)n3)[C@@H]3C4CCN(CC4)[C@H]23)c1 | -2.54% (inactive) | -5.12 | -8.6 | -24.3 | -8.14 | -9.36 |
| COC1CC(O[C@H]2CC[C@@]3(C)C(CCC4C3CC[C@]3(C)[C@@H](C5=CC(=O)OC5)CC[C@]43O)C2)OC(C)C1O (stereo not given in full) | -9.86% (inactive) | -6.87 | -29.4 | 1.18 | -27.7 | -12.7 |
| NCC(O)c1ccc(O)cc1 (stereo not given) | 3.68% (active) | -1.52 | 3.17 | -74.4 | -9.18 | 11.4 |
| COc1cccc(CC(=O)N2CCCCCC2CN2CCCC2)c1 (stereo not given) | 3.61% (inactive) | -1.59 | -5.27 | -5.48 | -4.35 | 0.866 |
| CN(C)c1ccc(C2c3cccn3-c3ccccc3CN2C(=O)NCc2ccccc2)cc1 (stereo not given) | 0.57% (inactive) | 0.802 | 6.24 | -5.35 | -6.61 | -0.417 |
| COC(=O)c1ccccc1NC(=O)N1Cc2ccccc2-n2cccc2C1c1ccccc1Cl (stereo not given) | 3.56% (inactive) | 11.4 | 3.31 | 5.36 | 0.178 | 5.41 |
| CCc1ccccc1NC(=O)N1Cc2ccccc2-n2cccc2C1c1ccccc1Cl (stereo not given) | -0.522% (inactive) | 4.4 | 3.52 | -2.61 | 1.65 | 1.03 |
| CN(C)c1ccc(C2c3cccn3-c3ccccc3CN2C(=O)Nc2ccccc2)cc1 (stereo not given) | -1.13% (inactive) | 1.96 | -0.001 | -8 | -4.78 | -1.52 |

— PubChem BioAssay AID1745853 (National Center for Advancing Translational Sciences (NCATS), 2022)
